# Data taken from PubChem BioAssay (EPA / NIEHS).
# Active and inactive are the calls of the source. The calls were made as follows: active = hit-call score of the fitted dose curve at least 0.9, where 1 is the maximum; inactive = score below 0.9.
# Assays:
# [1] = APR_HepG2_NuclearSize_72hr: Apredica 72-hour HepG2 Assay for Nuclear Size (AID 2282925); conditions: high-content imaging, actives raise or lower the signal
# Outline: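 Nuclear size was read by high-content imaging of Hoechst 33342 stain after formaldehyde fixation. Compounds ran 72 h on HepG2 at 0.39 to 200 uM, with final DMSO 0.5% v/v. Curves fitted both directions relative to DMSO control.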
# [2] = ATG_CRE_CIS: Attagene CIS-FACTORIAL HepG2 Assay for human cAMP Responsive Element (CRE) binding protein 3 (AID 2282926); conditions: HepG2 CRE cis-reporter, Attagene multiplexed mRNA; actives raise or lower the signal
# Outline: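 Endogenous transcription factor activity read via CRE-regulated reporter transcripts in transfected HepG2 cells. After 24 h exposure, RNA was reverse-transcribed, amplified, fluorescently labelled and sized by capillary electrophoresis; gain or loss fitted against DMSO.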
# [3] = biological target: CCAAT/enhancer-binding protein beta (Homo sapiens) (UniProt P17676); assay: ATG_C_EBP_CIS: Attagene CIS-FACTORIAL HepG2 Assay for human CCAAT/Enhancer Binding Protein (C/EBP) beta (AID 2282927); conditions: HepG2 Attagene cis-factorial transcription factor reporter; actives raise or lower the signal
# Chain of CCAAT/enhancer-binding protein beta (Homo sapiens) (P17676 whole entry, looked up): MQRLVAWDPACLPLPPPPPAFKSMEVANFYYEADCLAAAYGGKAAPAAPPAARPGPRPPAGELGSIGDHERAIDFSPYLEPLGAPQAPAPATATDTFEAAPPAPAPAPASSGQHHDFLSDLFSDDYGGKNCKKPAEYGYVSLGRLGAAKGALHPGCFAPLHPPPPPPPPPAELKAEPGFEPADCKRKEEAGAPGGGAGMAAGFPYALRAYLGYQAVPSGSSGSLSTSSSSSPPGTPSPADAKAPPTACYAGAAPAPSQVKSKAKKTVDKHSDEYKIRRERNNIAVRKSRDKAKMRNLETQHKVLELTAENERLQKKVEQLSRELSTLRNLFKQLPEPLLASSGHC
# Outline: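 Endogenous transcription factor activity in human liver HepG2 cells is inferred from induction of a CEBPB-linked reporter mRNA. Exposure lasts 24 h; activity is fitted in both directions relative to DMSO.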
# [4] = ATG_CMV_CIS: Attagene CIS-FACTORIAL HepG2 Assay for human CMV (Internal Marker) (AID 2282928); conditions: HepG2 CMV promoter reporter, transcription factor profiling; actives raise or lower the signal;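 also: endpoint acts as a background internal control marker rather than a target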
# Outline: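 Readout: fluorescent reporter cDNA fragments separated by capillary electrophoresis after RT-PCR and HpaI cut. Cells: HepG2 carrying transfected cis-promoter reporter constructs, dosed 24 h. Endpoint serves as background internal-marker control, fit bidirectionally versus DMSO.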
# [5] = ATG_DR4_LXR_CIS: Attagene CIS-FACTORIAL HepG2 Assay for human Liver X Receptor (LXR), DR4 submotif (AID 2282929); conditions: HepG2 Attagene DR4 cis-reporter, mRNA transcription; actives raise or lower the signal
# Outline: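 Fluorescence intensity of labelled reporter cDNA fragments, separated by capillary electrophoresis, gives the signal. HepG2 cells bearing cis-regulated reporter constructs were treated 24 h; activity fitted bidirectionally relative to DMSO negative control.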
# [6] = biological target: Aryl hydrocarbon receptor (Homo sapiens) (UniProt P35869); assay: ATG_Ahr_CIS: Attagene CIS-FACTORIAL HepG2 Assay for human Aryl Hydrocarbon Receptor (Ahr) (AID 2282930); conditions: HepG2 AhR cis-factorial reporter transcription; actives raise or lower the signal
# Chain of Aryl hydrocarbon receptor (Homo sapiens) (P35869 whole entry, looked up): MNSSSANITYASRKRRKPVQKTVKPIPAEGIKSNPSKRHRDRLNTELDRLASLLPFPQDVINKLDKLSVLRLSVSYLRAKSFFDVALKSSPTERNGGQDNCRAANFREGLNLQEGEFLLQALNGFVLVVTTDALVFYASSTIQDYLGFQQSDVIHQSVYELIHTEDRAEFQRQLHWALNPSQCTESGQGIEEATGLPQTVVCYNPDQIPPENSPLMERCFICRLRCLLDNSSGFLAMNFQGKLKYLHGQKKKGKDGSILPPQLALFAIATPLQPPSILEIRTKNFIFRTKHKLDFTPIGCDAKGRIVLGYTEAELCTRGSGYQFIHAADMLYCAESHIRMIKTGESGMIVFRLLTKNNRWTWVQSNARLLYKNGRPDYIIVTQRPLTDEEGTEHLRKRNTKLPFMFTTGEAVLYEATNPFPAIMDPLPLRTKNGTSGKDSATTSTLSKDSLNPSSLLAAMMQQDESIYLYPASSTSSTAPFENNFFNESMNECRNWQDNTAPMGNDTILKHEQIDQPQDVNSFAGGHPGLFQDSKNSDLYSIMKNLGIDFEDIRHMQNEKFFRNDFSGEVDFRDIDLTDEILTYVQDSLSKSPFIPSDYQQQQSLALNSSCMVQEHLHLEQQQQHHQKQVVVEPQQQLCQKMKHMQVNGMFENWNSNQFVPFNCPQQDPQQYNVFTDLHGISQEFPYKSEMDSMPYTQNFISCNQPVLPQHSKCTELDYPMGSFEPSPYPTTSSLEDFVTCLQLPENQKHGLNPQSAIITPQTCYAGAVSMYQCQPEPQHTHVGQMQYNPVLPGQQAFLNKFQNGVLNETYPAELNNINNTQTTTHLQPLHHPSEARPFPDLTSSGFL
# Outline: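 Transient MRTU transfection of HepG2 → 24 h compound exposure → total RNA, oligo(dT) RT → PCR, 6-FAM extension, HpaI cut → CE fluorescence. DMSO = baseline; bidirectional curve fit.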
# [7] = ATG_AP_1_CIS: Attagene CIS-FACTORIAL HepG2 Assay for human Activator Protein 1 (AP-1) (AID 2282931); conditions: HepG2 Attagene cis-factorial AP-1 reporter mRNA; actives raise or lower the signal
# Outline: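 Multiplexed HepG2 reporter assay, 24 h dosing. mRNA induction detected by RT-PCR plus capillary electrophoresis. Activity fitted in both directions against DMSO.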
# [8] = ATG_AP_2_CIS: Attagene CIS-FACTORIAL HepG2 Assay for human Activator Protein 2 (AP-2) (AID 2282932); conditions: HepG2 AP-2 cis-reporter, Attagene transcription factor profiling; actives raise or lower the signal
# Outline: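 Transiently transfected HepG2 cells are exposed to chemical for 24 h. Reporter transcripts are then measured as fluorescence following RT-PCR and capillary separation, and gain- or loss-of-signal is fitted relative to DMSO.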
# [9] = ATG_BRE_CIS: Attagene CIS-FACTORIAL HepG2 Assay for human Bone Morphogenetic Protein (BMP) Response Element (BRE) (AID 2282933); conditions: HepG2 BMP response element reporter, Attagene transcription factor profiling; actives raise or lower the signal
# Outline: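 HepG2 cells transiently transfected with multiplexed cis-element reporter units were dosed with chemical for 24 h. Reporter mRNA was measured by RT-PCR with fluorescent labelling, HpaI digestion and capillary electrophoresis; bidirectional fitting relative to DMSO.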
# [10] = biological target: Retinoic acid receptor alpha (Homo sapiens) (UniProt P10276); assay: ATG_DR5_RAR_CIS: Attagene CIS-FACTORIAL HepG2 Assay for human Retinoic Acid Receptor Alpha (RARE), DR5 submotif (AID 2282934); conditions: HepG2 Attagene cis-factorial RARE DR5 reporter, mRNA; actives raise or lower the signal;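 as to AC50: reporter responds to endogenous RAR alpha beta and gamma in HepG2 not RARA alone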
# Chain of Retinoic acid receptor alpha (Homo sapiens) (P10276 whole entry, looked up): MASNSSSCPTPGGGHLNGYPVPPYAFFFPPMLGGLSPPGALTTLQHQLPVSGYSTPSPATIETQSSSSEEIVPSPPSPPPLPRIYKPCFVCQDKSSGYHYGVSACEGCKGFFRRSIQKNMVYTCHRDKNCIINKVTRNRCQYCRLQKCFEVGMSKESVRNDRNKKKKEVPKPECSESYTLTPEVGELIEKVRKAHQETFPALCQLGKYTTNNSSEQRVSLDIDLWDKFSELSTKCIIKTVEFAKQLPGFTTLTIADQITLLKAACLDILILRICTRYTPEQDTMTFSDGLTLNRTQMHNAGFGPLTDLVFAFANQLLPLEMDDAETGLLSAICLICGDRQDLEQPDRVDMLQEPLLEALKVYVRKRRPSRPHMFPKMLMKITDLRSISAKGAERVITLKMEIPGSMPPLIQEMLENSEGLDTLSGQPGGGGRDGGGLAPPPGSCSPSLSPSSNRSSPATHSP
# Outline: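 Transient MRTU transfection of HepG2; 24 h compound treatment; TriZol RNA, oligo(dT) RT, PCR, FAM labelling, capillary electrophoresis. Bidirectional fit vs DMSO. Endogenous TF activity at DR5 RARE.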
# [11] = biological target: Transcription factor E2F1 (Homo sapiens) (UniProt Q01094); assay: ATG_E2F_CIS: Attagene CIS-FACTORIAL HepG2 Assay for human E2F Transcription Factor 1 (AID 2282935); conditions: HepG2 Attagene cis-reporter, E2F reporter RNA transcripts; actives raise or lower the signal
# Chain of Transcription factor E2F1 (Homo sapiens) (Q01094 whole entry, looked up): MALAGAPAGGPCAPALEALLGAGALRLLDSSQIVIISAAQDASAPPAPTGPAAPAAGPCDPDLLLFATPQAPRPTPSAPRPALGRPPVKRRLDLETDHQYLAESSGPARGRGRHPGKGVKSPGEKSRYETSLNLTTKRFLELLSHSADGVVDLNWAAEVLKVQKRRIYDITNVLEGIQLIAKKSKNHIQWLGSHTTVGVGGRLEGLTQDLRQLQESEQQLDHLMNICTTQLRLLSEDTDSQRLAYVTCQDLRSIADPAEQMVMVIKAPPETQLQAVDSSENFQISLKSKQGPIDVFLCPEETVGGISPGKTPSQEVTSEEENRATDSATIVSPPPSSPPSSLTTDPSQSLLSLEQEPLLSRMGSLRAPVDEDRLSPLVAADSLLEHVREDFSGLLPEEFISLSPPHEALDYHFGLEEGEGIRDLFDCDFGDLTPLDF
# Outline: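 Fluorescent RT-PCR products, digested with HpaI for 2 h at 37 C, are separated by capillary electrophoresis. Source RNA comes from transfected HepG2 cultures treated for 24 h.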
# [12] = ATG_E_Box_CIS: Attagene CIS-FACTORIAL HepG2 Assay for human Enhancer Box (E-box) (AID 2282936); conditions: HepG2 E-box cis-reporter transcription, actives raise or lower the signal
# Outline: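 Fluorescent reporter fragments separated by capillary electrophoresis gave the signal; mRNA came from HepG2 cells transfected with cis-element reporters and treated 24 h. Curves fitted bidirectionally relative to DMSO controls.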
# [13] = ATG_M_61_CIS: Attagene CIS-FACTORIAL HepG2 Assay for M61 Transcription Factor (Internal Marker) (AID 2282937); conditions: HepG2 Attagene CIS-FACTORIAL M61 internal marker reporter; actives raise or lower the signal
# Outline: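 Endogenous transcription factor activity in HepG2 is read through transiently transfected cis-element reporter units. After 24 h dosing, RNA undergoes reverse transcription, PCR and primer extension with 6-FAM before capillary electrophoresis; DMSO-referenced bidirectional fit.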
# [14] = ATG_EGR_CIS: Attagene CIS-FACTORIAL HepG2 Assay for human Early Growth Response 1 (EGR1) (AID 2282938); conditions: HepG2 Attagene CIS-FACTORIAL EGR reporter mRNA; actives raise or lower the signal
# Outline: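 Activity is taken as induction or loss of reporter mRNA versus DMSO, fitted bidirectionally. Transcripts from cis-regulated reporter units in transiently transfected HepG2 were measured after 24 h by RT-PCR with capillary electrophoresis.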
# [15] = ATG_M_19_CIS: Attagene CIS-FACTORIAL HepG2 Assay for M19 Transcription Factor (Internal Marker) (AID 2282939); conditions: HepG2 Attagene CIS-FACTORIAL M19 internal marker reporter; actives raise or lower the signal
# Outline: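 HepG2 cells transiently transfected with cis-regulated multiple reporter transcription units were dosed for 24 h; reporter mRNA was quantified by RT-PCR, 6-FAM primer-extension labelling, HpaI digestion and capillary electrophoresis, with bidirectional fitting against DMSO baseline.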
# [16] = ATG_ERE_CIS: Attagene CIS-FACTORIAL HepG2 Assay for Estrogen Response Element (ERE) (AID 2282940); conditions: HepG2 ERE cis-reporter, Attagene RNA transcript; actives raise or lower the signal
# Outline: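 HepG2 cells transiently transfected with cis-promoter-driven multiplexed reporter transcription units report endogenous TF activity. After 24 h compound exposure, reporter mRNA is quantified by RT-PCR with capillary electrophoresis fluorescence; bidirectional fitting versus DMSO baseline.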
# [17] = ATG_Ets_CIS: Attagene CIS-FACTORIAL HepG2 Assay for human Erythroblast Transformation Specific (ETS) (AID 2282941); conditions: HepG2 ETS cis-reporter transcription, actives raise or lower the signal
# Outline: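 RT-PCR/capillary electrophoresis fluorescence read-out of reporter mRNA; HepG2 transient multi-reporter transfection; 24 h compound exposure; gain or loss of signal fitted bidirectionally relative to DMSO.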
# [18] = biological target: Hepatocyte nuclear factor 3-beta (Homo sapiens) (UniProt Q9Y261); assay: ATG_FoxA2_CIS: Attagene CIS-FACTORIAL HepG2 Assay for human Forkhead box A2 (FOXA2) (AID 2282942); conditions: HepG2 cis-reporter transcription factor activity, 24 h; actives raise or lower the signal
# Chain of Hepatocyte nuclear factor 3-beta (Homo sapiens) (Q9Y261 whole entry, looked up): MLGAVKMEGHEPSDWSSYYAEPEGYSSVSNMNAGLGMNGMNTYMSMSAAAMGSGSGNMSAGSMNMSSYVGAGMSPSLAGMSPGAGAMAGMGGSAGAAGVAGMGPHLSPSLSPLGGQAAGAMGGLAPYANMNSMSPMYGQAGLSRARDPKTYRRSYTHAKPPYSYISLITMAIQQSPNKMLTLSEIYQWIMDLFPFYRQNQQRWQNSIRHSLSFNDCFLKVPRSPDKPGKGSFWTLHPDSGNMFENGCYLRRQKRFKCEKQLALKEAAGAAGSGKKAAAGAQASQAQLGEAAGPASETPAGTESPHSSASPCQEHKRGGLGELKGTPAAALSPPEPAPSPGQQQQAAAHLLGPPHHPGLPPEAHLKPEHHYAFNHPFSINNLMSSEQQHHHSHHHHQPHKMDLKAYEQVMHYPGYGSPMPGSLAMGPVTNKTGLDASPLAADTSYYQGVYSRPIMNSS
# Outline: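 Reporter transcript induction is measured by fluorescence after capillary electrophoresis of RT-PCR products from HepG2 cells exposed 24 h. Cis-regulated reporter units report endogenous factor activity; curves fitted both directions against DMSO.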
# [19] = ATG_FoxO_CIS: Attagene CIS-FACTORIAL HepG2 Assay for human Forkhead box O (FoxO) (AID 2282943); conditions: HepG2 Attagene cis-reporter, FoxO element, mRNA; actives raise or lower the signal
# Outline: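 HepG2, transient MRTU transfection (cis element, endogenous TFs). Dose 24 h. TriZol RNA → oligo(dT) RT → PCR → 6-FAM primer extension → HpaI cut → CE. Gain/loss vs DMSO.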
# [20] = ATG_GATA_CIS: Attagene CIS-FACTORIAL HepG2 Assay for human GATA Binding Protein (AID 2282944); conditions: HepG2 GATA cis-element reporter, Attagene multiplex mRNA; actives raise or lower the signal
# Outline: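 HepG2 cells transiently transfected with multiplexed cis-element reporter units reflecting endogenous transcription factor activity; reporter mRNA measured after 24 h dosing by RT-PCR, 6-FAM labeling, HpaI digestion and capillary electrophoresis. Bidirectional fitting versus DMSO baseline.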
smiles,measurement,setting,value
CCCCC(CC)COC(=O)c1ccccc1C(=O)OCC(CC)CCCC (stereo not given),outcome,[1],inactive
same,outcome,[2],inactive
same,outcome,[3],inactive
same,outcome,[4],inactive
same,outcome,[5],inactive
same,outcome,[6],inactive
same,outcome,[7],inactive
same,outcome,[8],inactive
same,outcome,[9],inactive
same,outcome,[10],inactive
same,outcome,[11],inactive
same,outcome,[12],inactive
same,outcome,[13],inactive
same,outcome,[14],inactive
same,outcome,[15],inactive
same,outcome,[16],inactive
same,outcome,[17],inactive
same,outcome,[18],inactive
same,outcome,[19],inactive
same,outcome,[20],inactive
COC(=O)C=C(C)OP(=O)(OC)OC,outcome,[1],inactive
same,outcome,[2],inactive
same,outcome,[3],inactive
same,outcome,[4],inactive
same,outcome,[5],inactive
same,outcome,[6],inactive
same,outcome,[7],inactive
same,outcome,[8],inactive
same,outcome,[9],inactive
same,outcome,[10],inactive
same,outcome,[11],inactive
same,outcome,[12],inactive
same,outcome,[13],inactive
same,outcome,[14],inactive
same,outcome,[15],inactive
same,outcome,[16],inactive
same,outcome,[17],inactive
same,outcome,[18],inactive
same,outcome,[19],inactive
same,outcome,[20],inactive
CCON=C(CC)C1=C(O)CC(c2c(C)cc(C)cc2C)CC1=O (stereo not given),outcome,[1],inactive
same,outcome,[2],inactive
same,outcome,[3],inactive
same,outcome,[4],inactive
same,outcome,[5],inactive
same,outcome,[6],inactive
same,outcome,[7],inactive
same,outcome,[8],inactive
same,outcome,[9],inactive
same,outcome,[10],inactive
same,outcome,[11],inactive
same,outcome,[12],inactive
same,outcome,[13],inactive
same,outcome,[14],inactive
same,outcome,[15],inactive
same,outcome,[16],inactive
same,outcome,[17],inactive
same,outcome,[18],inactive
same,outcome,[19],inactive
same,outcome,[20],inactive
CCc1nn(C)c(C(=O)NCc2ccc(C(C)(C)C)cc2)c1Cl,outcome,[1],inactive
same,AC50,[2],378 nM (active)
same,AC50,[3],1.19 µM (active)
same,AC50,[4],171 nM (active)
same,outcome,[5],inactive
same,outcome,[6],inactive
same,AC50,[7],117 nM (active)
same,outcome,[8],inactive
same,AC50,[9],578 nM (active)
same,AC50,[10],425 nM (active)
same,outcome,[11],inactive
same,outcome,[12],inactive
same,outcome,[13],inactive
same,outcome,[14],inactive
same,outcome,[15],inactive
same,outcome,[16],inactive
same,outcome,[17],inactive
same,outcome,[18],inactive
same,outcome,[19],inactive
same,outcome,[20],inactive
CCCCNC(=O)n1c(NC(=O)OC)nc2ccccc21,outcome,[1],inactive
same,outcome,[2],inactive
same,outcome,[3],inactive
same,outcome,[4],inactive
same,outcome,[5],inactive
same,outcome,[6],inactive
same,outcome,[7],inactive
same,outcome,[8],inactive
same,outcome,[9],inactive
same,outcome,[10],inactive
same,outcome,[11],inactive
same,outcome,[12],inactive
same,outcome,[13],inactive
same,outcome,[14],inactive
same,outcome,[15],inactive
same,outcome,[16],inactive
same,outcome,[17],inactive
same,outcome,[18],inactive
same,outcome,[19],inactive
same,outcome,[20],inactive
COP(=S)(OC)Oc1nc(Cl)c(Cl)cc1Cl,outcome,[1],inactive
same,outcome,[2],inactive
same,outcome,[3],inactive
same,outcome,[4],inactive
same,AC50,[5],85.1 µM (active)
same,outcome,[6],inactive
same,outcome,[7],inactive
same,outcome,[8],inactive
same,outcome,[9],inactive
same,outcome,[10],inactive
same,outcome,[11],inactive
same,outcome,[12],inactive
same,outcome,[13],inactive
same,outcome,[14],inactive
same,outcome,[15],inactive
same,AC50,[16],33.5 µM (active)
same,outcome,[17],inactive
same,outcome,[18],inactive
same,outcome,[19],inactive
same,outcome,[20],inactive
